Assay results as given in the supplement of paper PMC12282887.
± gives the standard deviation of the averaged measurements.

Test system: E. coli BW25113 marRABp lux reporter
Test: promoter activity interaction Z-score (Lux/OD deviation from empty-vector control); higher = stronger promoter induction by the compound
Experimental: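 E. coli BW25113 (wild type or ΔmarA/ΔsoxS/Δrob) carrying pTU175 luxCDABE promoter reporters was grown in LB in 384-well plates at 37°C with each of 94 compounds at 4 two-fold concentrations, in biological duplicates. Luminescence and OD600 were read every 30 min for 12 h and integrated as AUC over 8 h (0-8 h WT, 1-9 h mutants). Lux AUC was divided by OD AUC; the interaction score is the residual of a Huber robust fit of each promoter against the empty-vector control, then Z-transformed per promoter.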

CC1(C)S[C@@H]2[C@H](NC(=O)Cc3ccccc3)C(=O)N2[C@H]1C(=O)O [Penicillin G]
promoter activity interaction Z-score (0.47 µg/ml, genetic background: wild type): -0.0595 ± 0.01
promoter activity interaction Z-score (0.47 µg/ml, genetic background: ΔmarA): -0.219 ± 0.31
promoter activity interaction Z-score (0.47 µg/ml, genetic background: Δrob): -0.0723 ± 0.22
promoter activity interaction Z-score (0.47 µg/ml, genetic background: ΔsoxS): 0.0424 ± 0.095
promoter activity interaction Z-score (0.93 µg/ml, genetic background: wild type): 0.124 ± 0.25
promoter activity interaction Z-score (0.93 µg/ml, genetic background: ΔmarA): -0.178 ± 0.24
promoter activity interaction Z-score (0.93 µg/ml, genetic background: Δrob): -0.0814 ± 0.19
promoter activity interaction Z-score (0.93 µg/ml, genetic background: ΔsoxS): 0.103 ± 0.11
promoter activity interaction Z-score (1.9 µg/ml, genetic background: wild type): -0.36 ± 0.024
promoter activity interaction Z-score (1.9 µg/ml, genetic background: ΔmarA): -0.244 ± 0.026
promoter activity interaction Z-score (1.9 µg/ml, genetic background: Δrob): -0.221 ± 0.14
promoter activity interaction Z-score (1.9 µg/ml, genetic background: ΔsoxS): 0.0691 ± 0.16
promoter activity interaction Z-score (3.7 µg/ml, genetic background: wild type): -0.195 ± 0.22
promoter activity interaction Z-score (3.7 µg/ml, genetic background: ΔmarA): -0.122 ± 0.053
promoter activity interaction Z-score (3.7 µg/ml, genetic background: Δrob): 0.035 ± 0.11
promoter activity interaction Z-score (3.7 µg/ml, genetic background: ΔsoxS): -0.0494 ± 0.053

COc1ccc2cc3[n+](cc2c1OC)CCc1cc2c(cc1-3)OCO2 [Berberine]
promoter activity interaction Z-score (21 µg/ml, genetic background: wild type): -0.142 ± 0.16
promoter activity interaction Z-score (21 µg/ml, genetic background: ΔmarA): -0.0869 ± 0.24
promoter activity interaction Z-score (21 µg/ml, genetic background: Δrob): -0.003 ± 0.15
promoter activity interaction Z-score (21 µg/ml, genetic background: ΔsoxS): 0.0721 ± 0.0037
promoter activity interaction Z-score (42 µg/ml, genetic background: wild type): -0.183 ± 0.049
promoter activity interaction Z-score (42 µg/ml, genetic background: ΔmarA): -0.0953 ± 0.12
promoter activity interaction Z-score (42 µg/ml, genetic background: Δrob): -0.278 ± 0.1
promoter activity interaction Z-score (42 µg/ml, genetic background: ΔsoxS): -0.0367 ± 0.026
promoter activity interaction Z-score (84.1 µg/ml, genetic background: wild type): -0.286 ± 0.35
promoter activity interaction Z-score (84.1 µg/ml, genetic background: ΔmarA): 0.056 ± 0.18
promoter activity interaction Z-score (84.1 µg/ml, genetic background: Δrob): -0.324 ± 0.01
promoter activity interaction Z-score (84.1 µg/ml, genetic background: ΔsoxS): -0.135 ± 0.015
promoter activity interaction Z-score (168.2 µg/ml, genetic background: wild type): -0.373 ± 0.17
promoter activity interaction Z-score (168.2 µg/ml, genetic background: ΔmarA): -0.165 ± 0.027
promoter activity interaction Z-score (168.2 µg/ml, genetic background: Δrob): -0.287 ± 0.045
promoter activity interaction Z-score (168.2 µg/ml, genetic background: ΔsoxS): -0.015 ± 0.094
